# Test system: TSSK3
# Settings: concentration: 1 μM, replicates: in singlicate; n = 1
# 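Note: KINOMEscan kinase panel screen.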
row,Compound,%Inh
1,Cl.c1ccc(Cn2cnc3cc(Nc4ncnc5ccccc45)ccc32)cc1 [GW272142],10%
2,O=C(Nc1ccc2c(c1)OCO2)NC1CCN(c2ccnc(NCc3ccc(F)cc3)n2)CC1 [GSK1379859],12%
3,CCn1c(-c2ccoc2)nc2cnccc21 [SB-733887],6%
4,COc1cc2nccc(Nc3ccc(OCc4ccc(NC(C)=O)cc4)cc3)c2cc1OC.Cl [GW440135],26%
5,CCC(=O)c1c(-c2ccccc2)c2cc(Cl)ccc2c(=O)n1Cc1cc(S(C)(=O)=O)n(CC(F)F)n1,0%
6,Nc1nc(-c2ccccc2F)c(-c2ccnc3ccccc23)s1 [GW560459],10%
7,COc1ccc(-c2coc3ccc(-c4nnc(SCc5cccc(C#N)c5)o4)cc23)cc1,0%
8,CCn1c(-c2nonc2N)nc2ccccc21 [SB-693162/GW549034],0%
9,Nc1ncnc2c1ncn2-c1cccc(F)c1 [SKF-97560],20%
10,COc1cc2ncn(-c3cc(OCc4ccc(S(C)(=O)=O)cc4)c(C(N)=O)s3)c2cc1OC [GW869979],22%
11,Cc1c(Cn2c(C)nn3c(=O)cc(N4CCO[C@H](C)C4)nc23)cccc1C(F)(F)F [GSK2373690],14%
12,COC(=O)c1c(-c2ccccc2)c2cc(Br)ccc2c(=O)n1Cc1ccc(S(C)(=O)=O)cc1,0%
13,COc1cc2ncn(-c3cc(OCc4ccncc4Br)c(C(N)=O)s3)c2cc1OC [GW854278],0%
14,O=C1NC(=O)C(c2ccccc2)=C1Nc1cccc(O)c1 [SB-390534],0%
15,COc1ccc(CNC(=O)NC2CCN(c3ccnc(Nc4ccc(F)cc4)n3)C2)cc1 (centres unmarked) [GSK1379706],21%
16,COc1cc2nccc(Nc3cccc(Oc4ccccc4)c3)c2cc1OC.Cl [GW284543],13%
17,Cc1nnc(-c2ccc(C)c(-c3ccc(C(=O)O)cc3)c2)o1 [GW608005],0%
18,Cc1cccc(-c2nc(Nc3ccc4c(cnn4C)c3)c3ccccc3n2)n1 [GW876731],0%
19,Cc1nc(N(C)[C@H]2CN(C(=O)CC#N)CC[C@H]2C)c2cc[nH]c2n1,0%

row,Compound,%Inh
1,COc1cc(Nc2ccnc3ccc(C(F)(F)F)cc23)cc(OC)c1OC [GW577382],13%
2,COc1cccc(-n2cnc3c(N)ncnc32)c1 [SKF-97416],21%
3,COc1ccc(-c2cc3c(C)nc(N)nc3n([C@H]3CC[C@H](OCCO)CC3)c2=O)cn1,0%
4,COc1cc2ncn(-c3cc(OCCCc4ccccc4)c(C(N)=O)s3)c2cc1OC [GSK205189],10%
5,CN1C(=O)C(Nc2ccccc2)=C(c2ccccc2)C1=O [SB-300079],0%
6,O=C(NCc1cccs1)c1cc(C(=O)c2c(Cl)cccc2Cl)c[nH]1 [GW823670],0%
7,CCCNC(=O)Nc1ccc(Oc2ncnc3ccn(C)c23)cc1,0%
8,Nc1nccc2scc(-c3ccc4c(c3)CCN4C(=O)Cc3ccccc3)c12 [GSK2576924],14%
9,CCC(=O)c1c(-c2ccccc2)c2cc(Cl)ccc2c(=O)n1Cc1cc(S(C)(=O)=O)n(CCC(C)(C)O)n1,1%
10,Nc1nc(N)c2nc(-c3ccccc3)[nH]c2n1 [SKF-12778],5%
11,COc1ccc(-c2cc3c(C)nc(N)nc3n([C@H]3CC[C@H](O)CC3)c2=O)cn1,0%
12,Cc1ccccc1COc1cc(-n2cnc3cc(Cl)ccc32)sc1C(N)=O [GW813349],0%
13,COc1ccc(-n2cnc3c(N)ncnc32)cc1 [SKF-97236],0%
14,COC(=O)c1c(-c2ccccc2)c2cc(C)ccc2c(=O)n1Cc1ccccc1,0%
15,O=C(Nc1n[nH]c2cc(-c3ccccc3F)ccc12)C1CC1 [SB-733371],0%
16,COc1cc(Nc2nccc(N3CCC(NC(=O)C4COc5ccccc5O4)C3)n2)cc(OC)c1OC (centres unmarked) [GSK1379761],9%
17,O=C(Nc1n[nH]c2nc(-c3ccccc3)c(Cl)cc12)C1CC1 [SB-734909],0%
18,O=c1cc(N2CCOCC2)nc2n(Cc3ccc(F)c(Cl)c3)ccn12 [GSK2297099],9%

# Test system: TTK
# Settings: concentration: 1 μM, replicates: in singlicate; n = 1
row,Compound,%Inh
1,Cl.c1ccc(Cn2cnc3cc(Nc4ncnc5ccccc45)ccc32)cc1 [GW272142],0%
2,O=C(Nc1ccc2c(c1)OCO2)NC1CCN(c2ccnc(NCc3ccc(F)cc3)n2)CC1 [GSK1379859],0%
3,CCn1c(-c2ccoc2)nc2cnccc21 [SB-733887],0%
4,COc1cc2nccc(Nc3ccc(OCc4ccc(NC(C)=O)cc4)cc3)c2cc1OC.Cl [GW440135],0%
5,CCC(=O)c1c(-c2ccccc2)c2cc(Cl)ccc2c(=O)n1Cc1cc(S(C)(=O)=O)n(CC(F)F)n1,0%
6,Nc1nc(-c2ccccc2F)c(-c2ccnc3ccccc23)s1 [GW560459],20%
7,COc1ccc(-c2coc3ccc(-c4nnc(SCc5cccc(C#N)c5)o4)cc23)cc1,6%
8,CCn1c(-c2nonc2N)nc2ccccc21 [SB-693162/GW549034],29%
9,Nc1ncnc2c1ncn2-c1cccc(F)c1 [SKF-97560],0%
10,COc1cc2ncn(-c3cc(OCc4ccc(S(C)(=O)=O)cc4)c(C(N)=O)s3)c2cc1OC [GW869979],0%
11,Cc1c(Cn2c(C)nn3c(=O)cc(N4CCO[C@H](C)C4)nc23)cccc1C(F)(F)F [GSK2373690],0%
12,COC(=O)c1c(-c2ccccc2)c2cc(Br)ccc2c(=O)n1Cc1ccc(S(C)(=O)=O)cc1,31%
13,COc1cc2ncn(-c3cc(OCc4ccncc4Br)c(C(N)=O)s3)c2cc1OC [GW854278],0%
14,O=C1NC(=O)C(c2ccccc2)=C1Nc1cccc(O)c1 [SB-390534],0%
15,COc1ccc(CNC(=O)NC2CCN(c3ccnc(Nc4ccc(F)cc4)n3)C2)cc1 (centres unmarked) [GSK1379706],21%
16,COc1cc2nccc(Nc3cccc(Oc4ccccc4)c3)c2cc1OC.Cl [GW284543],0%
17,Cc1nnc(-c2ccc(C)c(-c3ccc(C(=O)O)cc3)c2)o1 [GW608005],12%
18,Cc1cccc(-c2nc(Nc3ccc4c(cnn4C)c3)c3ccccc3n2)n1 [GW876731],0%
19,Cc1nc(N(C)[C@H]2CN(C(=O)CC#N)CC[C@H]2C)c2cc[nH]c2n1,19%

row,Compound,%Inh
1,COc1cc(Nc2ccnc3ccc(C(F)(F)F)cc23)cc(OC)c1OC [GW577382],17%
2,COc1cccc(-n2cnc3c(N)ncnc32)c1 [SKF-97416],44%
3,COc1ccc(-c2cc3c(C)nc(N)nc3n([C@H]3CC[C@H](OCCO)CC3)c2=O)cn1,0%
4,COc1cc2ncn(-c3cc(OCCCc4ccccc4)c(C(N)=O)s3)c2cc1OC [GSK205189],12%
5,CN1C(=O)C(Nc2ccccc2)=C(c2ccccc2)C1=O [SB-300079],0%
6,O=C(NCc1cccs1)c1cc(C(=O)c2c(Cl)cccc2Cl)c[nH]1 [GW823670],9%
7,CCCNC(=O)Nc1ccc(Oc2ncnc3ccn(C)c23)cc1,0%
8,Nc1nccc2scc(-c3ccc4c(c3)CCN4C(=O)Cc3ccccc3)c12 [GSK2576924],0%
9,CCC(=O)c1c(-c2ccccc2)c2cc(Cl)ccc2c(=O)n1Cc1cc(S(C)(=O)=O)n(CCC(C)(C)O)n1,4%
10,Nc1nc(N)c2nc(-c3ccccc3)[nH]c2n1 [SKF-12778],4%
11,COc1ccc(-c2cc3c(C)nc(N)nc3n([C@H]3CC[C@H](O)CC3)c2=O)cn1,0%
12,Cc1ccccc1COc1cc(-n2cnc3cc(Cl)ccc32)sc1C(N)=O [GW813349],2%
13,COc1ccc(-n2cnc3c(N)ncnc32)cc1 [SKF-97236],28%
14,COC(=O)c1c(-c2ccccc2)c2cc(C)ccc2c(=O)n1Cc1ccccc1,5%
15,O=C(Nc1n[nH]c2cc(-c3ccccc3F)ccc12)C1CC1 [SB-733371],0%
16,COc1cc(Nc2nccc(N3CCC(NC(=O)C4COc5ccccc5O4)C3)n2)cc(OC)c1OC (centres unmarked) [GSK1379761],13%
17,O=C(Nc1n[nH]c2nc(-c3ccccc3)c(Cl)cc12)C1CC1 [SB-734909],0%
18,O=c1cc(N2CCOCC2)nc2n(Cc3ccc(F)c(Cl)c3)ccn12 [GSK2297099],0%

# From paper PMC5540273 (PLoS ONE, 2017)
